# Screening data (PubChem)
# SENP8 block-1 = SENP8 protease inhibitors, primary screen, biochemical, luminescence; actives 1.2% (n = 330,000); AID 2540, 2010; inhibition, % at 10 µM; purified SENP8, Z-RLRGG-aminoluciferin cleavage; Sentrin-specific protease 8 (Homo sapiens), Q96LD8; in the data active means inhibition above about 50%
# SENP8 block-2 = human SENP8 protease inhibitors, primary screen, biochemical, fluorescence, Nedd8 protein substrate, uHTS; Sentrin-specific protease 8 (Homo sapiens), Q96LD8; recombinant SENP8; inhibition, % at 20 µM; actives 0.64% (n = 360,000); AID 602440, 2012; in the data active means inhibition mostly above about 40%, no sharp cut-off; inactive means mostly below about 27%
# EBI2 block = EBI2 receptor antagonists, beta-arrestin recruitment, primary screen, cell-based, luminescence, 7a,25-OHC stimulation, uHTS; G-protein coupled receptor 183 (Homo sapiens), P32249; 7a,25-OHC stimulated; inhibition, % at 5 µM; actives 0.81% (n = 360,000); AID 651636, 2012; in the data active means inhibition above about 38%;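 further: enzyme fragment complementation signal reports receptor beta-arrestin coupling in cells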
# SENP7 block = SENP7 protease inhibitors, primary screen, biochemical, luminescence, uHTS | inhibition, % at 5 µM | AID 434973, 2010 | actives 1.5% (n = 330,000) | Sentrin-specific protease 7 (Homo sapiens), Q9BQF6 | recombinant SENP7, Z-RLRGG-aminoluciferin luminescence, 40 min;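 active means inhibition above about 50% at the single test dose, limit read from the data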
# Target sequence (Q9BQF6 706-1050 limits assumed): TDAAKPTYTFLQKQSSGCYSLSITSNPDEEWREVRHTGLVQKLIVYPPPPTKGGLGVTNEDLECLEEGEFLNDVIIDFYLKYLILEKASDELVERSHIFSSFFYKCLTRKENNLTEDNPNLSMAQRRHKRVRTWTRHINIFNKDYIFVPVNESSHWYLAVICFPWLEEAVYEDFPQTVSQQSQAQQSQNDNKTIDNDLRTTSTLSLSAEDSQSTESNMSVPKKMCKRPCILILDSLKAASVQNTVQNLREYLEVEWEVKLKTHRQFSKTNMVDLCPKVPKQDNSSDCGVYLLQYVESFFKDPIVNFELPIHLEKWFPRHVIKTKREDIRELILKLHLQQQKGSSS
# SENP6 block = SENP6 protease inhibitors, primary screen, biochemical, luminescence, uHTS; Recombinant SENP6 catalytic domain, aminoluciferin luminescence; Sentrin-specific protease 6 (Homo sapiens), Q9GZR1; AID 2599, 2010; inhibition, % at 10 µM; actives 1.8% (n = 330,000);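 active means inhibition above about 50% at the single tested dose, limit read from the data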
# AHR activator = AHR activators, primary screen, cell-based, luminescence, luciferase reporter, human; AID 2796, 2010; AHR-responsive luciferase reporter cells; actives 2.5% (n = 320,000); Aryl hydrocarbon receptor (Homo sapiens), P35869; activation, % at 5 µM; in the data active means activation above about 47%
# SENP8 conf = SENP8 protease inhibitors, retest, confirmation, biochemical, luminescence, single concentration. shares compounds with SENP7 block. Recombinant SENP8, Z-RLRGG-aminoluciferin luminescence, 60 min. inhibition, % at 12.5 µM. actives 40% (n = 6,200);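 active means mean inhibition across replicates above about 50%, limit read from the data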
# SENP6 conf = SENP6 protease inhibitors, confirmation, biochemical, luminescence, single concentration. shares compounds with SENP7 block. recombinant SENP6, Z-RLRGG-aminoluciferin luminescence. inhibition, % at 12.5 µM. actives 58% (n = 6,200). AID 488915, 2010
# SENP7 conf = SENP7 protease inhibitors, retest, confirmation, biochemical, luminescence, single concentration; recombinant SENP7, Z-RLRGG-aminoluciferin luminescence, 40 min; actives 69% (n = 6,200); AID 488917, 2010; shares compounds with SENP7 block; inhibition, % at 12.5 µM
# Casp3 SENP sel = caspase-3 protease inhibitors, confirmation, selectivity assay for SENP inhibitor project, biochemical, single concentration. shares compounds with SENP7 block. purified caspase-3, Z-DEVD-aminoluciferin luminescence, 60 min. inhibition, % at 12.5 µM. actives 60% (n = 6,200). AID 488918, 2010;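 active means mean inhibition above about 50%, limit read from the data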
# Target sequence (P42574 28-227 limits assumed): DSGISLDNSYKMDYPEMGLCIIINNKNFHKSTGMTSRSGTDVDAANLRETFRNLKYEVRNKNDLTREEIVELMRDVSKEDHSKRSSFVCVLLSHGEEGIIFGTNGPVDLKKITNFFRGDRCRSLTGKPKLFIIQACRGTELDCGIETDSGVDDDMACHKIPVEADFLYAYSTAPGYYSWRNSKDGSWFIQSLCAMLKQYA
# Luc interf = luminescence interference (SENP counter-screen); shares compounds with SENP7 block; Pre-incubated SENP8/Z-RLRGG-aminoluciferin, luciferase luminescence interference; inhibition, % at 12.5 µM; actives 39% (n = 6,200); AID 488919;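 active means mean inhibition above about 50% when retested at one dose, limit read from the data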
# A number is an active result; - = inactive; . = no result given. In the library only some 5% were active in any assay of this set; here they are far more common.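 How the source made its calls, unless noted: active means mean inhibition above about 50% in the one-dose retest (limit read from the data); inactive means the rest.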
SMILES,SENP8 block-1,SENP8 block-2,EBI2 block,SENP7 block,SENP6 block,AHR activator,SENP8 conf,SENP6 conf,SENP7 conf,Casp3 SENP sel,Luc interf
CC(C)C[C@@H]1CC2=C(C(=O)OC(C)(C)O2)[C@H](c2ccc(Cl)cc2)O1,.,-,-,.,.,.,.,.,.,.,.
CCOC(=O)CCS(=O)(=O)c1ccc(-c2ccc(S(=O)(=O)CCC(=O)OCC)cc2)cc1,-,-,-,58.2,-,-,-,-,-,-,-
CN(C)c1cc(-c2ccc(Cl)c(Cl)c2)oc(=O)c1Cl,-,-,-,-,-,-,.,.,.,.,.
Cc1ccccc1C(=O)O/N=C(\N)c1ccncc1,-,-,-,65.3,62.0,-,-,-,78.6,81.2,54.8
COc1cc(/C=N/O)ccc1OCc1ccc(Cl)cc1,-,.,.,59,75,-,64,64,86,-,68
COc1ccc(CN2C(=O)c3ccccc3C2=O)cc1,-,-,-,-,-,-,.,.,.,.,.
N=c1oc2cc(O)ccc2cc1C(=O)Nc1ccc(Cl)cc1,54,-,-,-,55,-,-,-,-,-,-
CN(C)c1ccc(N=Cc2nc(-c3ccccc3)oc2OC(=O)c2cccc(Cl)c2)cc1,-,-,-,72,64,60,-,-,-,-,-
Cc1ccc2cc(C(c3nnnn3CC3CCCO3)N3CCc4ccccc4C3)c(=O)[nH]c2c1 (configuration not stated),74,-,-,86,-,-,-,-,-,-,-
COCCNC(=O)c1cc(-c2ccccc2)n(CC2CC(c3ccc(OC)cc3)=NO2)n1 (configuration not stated),-,-,-,-,-,-,.,.,.,.,.
Cc1ccsc1C(=O)N/N=C/c1ccc2c(c1)OCO2,96,-,-,100,97,-,96,100,103,99,99
CC(C)C1Oc2ccccc2C(=O)N(CC(=O)c2ccc3c(c2)OCCO3)C1=O (configuration not stated),-,-,-,56,-,-,-,-,-,-,-
Cc1ccc(Nc2nc3nonc3[nH]c2=O)cc1Cl,50.0,-,-,-,79.8,-,68.5,63.8,75.3,-,70.1
CC1Cc2ccccc2N1C(=O)/C=C/c1cccc(F)c1 (configuration not stated),51,-,-,55,-,-,-,74,90,61,55
N#Cc1ccsc1NC(=O)CSc1nnnn1-c1ccc(O)cc1,-,-,-,-,52,-,-,-,61,-,-
CCOC(=O)c1c(N)n(-c2ccc(N)cc2)c2nc3ccccc3nc12,-,-,-,-,-,-,.,.,.,.,.
Cc1ccc(NC(=O)c2sc3ccccc3c2Cl)nc1,63,-,-,93,72,-,-,-,-,-,-
O=C(Nc1c(-c2ccccc2)[nH][nH]c1=O)c1ccc2ccccc2c1,.,-,-,.,.,.,.,.,.,.,.
CCCCc1cc(=O)oc2cc(C)cc(OCC(=O)Nc3ccccn3)c12,-,-,-,-,53.2,-,-,-,68.2,75.8,53.4
Cc1ccc(F)cc1C(=O)N1CCOCC1c1cc(C(=O)Nc2ccccc2)no1 (configuration not stated),.,-,-,.,.,.,.,.,.,.,.
O=C(OCc1ccc(Cl)c(Cl)c1)c1ccc[nH]1,-,-,-,-,59,-,54,51,82,-,71
Cc1ccc(CN2CCN(Cc3ccncc3)CC2CCO)o1 (configuration not stated),-,-,-,-,76,-,-,-,-,-,-
COc1ccc(-c2cn3cc(C)ccc3n2)cc1Br,82,-,-,86,91,-,-,87,99,86,-
O=C1/C(=C/c2ccccc2)CCCc2ccccc21,76,-,-,66,70,-,89,93,97,76,83
Cc1cc(C)c2nc(NC(=O)c3ccco3)sc2c1,80,-,-,80,76,-,-,73,92,61,-
SMILES,SENP8 block-1,SENP8 block-2,EBI2 block,SENP7 block,SENP6 block,AHR activator,SENP8 conf,SENP6 conf,SENP7 conf,Casp3 SENP sel,Luc interf
N=c1oc2ccccc2cc1C(=O)Nc1cccc(F)c1,56,-,-,92,66,-,-,-,-,62,-
C#CCOCCOCCOCCNc1nc(N2CCN(C(=O)[C@H](CCCCN)n3cc([C@@H](N)CC(N)=O)nn3)CC2)nc(N2CCN(C(=O)[C@H](CCCCN)n3cc([C@@H](N)CC(N)=O)nn3)CC2)n1,-,-,-,-,-,-,.,.,.,.,.
O=C(CCN1C(=O)CSc2ccccc21)Nc1ccc(OC(F)(F)F)cc1,-,-,-,-,-,-,.,.,.,.,.
O=C(NNc1ccc([N+](=O)[O-])cc1)Nc1ccccc1,-,-,-,-,-,-,.,.,.,.,.
Cc1cc(C(F)(F)F)nn1CC(=O)NCc1cccs1,-,-,-,-,-,-,.,.,.,.,.
Cc1[nH]n(-c2ccc([N+](=O)[O-])cc2)c(=O)c1C=NCCN1CCN(C(=O)c2ccccc2)CC1,69.7,-,-,89.9,88.4,-,-,-,-,67.1,59.3
N#C/C(=C(/O)c1ccc(-c2cccc([N+](=O)[O-])c2)o1)c1nc2ccccc2s1,93,-,-,-,97,.,-,-,-,-,-
Cc1ccc(/C=N/Nc2nnc(Cl)c3ccccc23)cc1,86,-,-,95,93,61,-,-,-,-,-
Clc1ccsc1-c1ccc2ccccc2n1,67,-,-,81,88,-,-,78,94,51,-
Cc1ccsc1/C=N\Nc1cn[nH]c(=O)c1Cl,-,-,-,-,-,-,.,.,.,.,.
CC(C)(C)C(=O)c1cnc(Nc2ccccc2Cl)s1,79,-,-,83,90,-,86,90,97,75,83
Cc1ccc2c(c1)sc(=NC(=O)c1cccs1)n2C,95,-,-,100,93,56,-,75,99,95,-
O=C(Nc1nnc(C(F)(F)F)s1)c1cccnc1,-,-,-,-,55,-,54,54,88,85,66
COc1ccc(OC)c(NC(=O)CSc2nc3n[nH]c(C)c3c(=N)n2-c2cccc(Cl)c2C)c1,-,-,-,-,-,-,.,.,.,.,.
Cn1c(=NC(=O)c2ccccc2[N+](=O)[O-])sc2cccc(F)c21,-,-,-,77,-,-,-,-,-,-,-
NC(=O)c1c(-c2ccccc2)oc2ccc(O)cc12,-,-,-,-,-,-,.,.,.,.,.
